Where “and” joins values, the source holds several entries; their conditions need not be identical. Equal entries are not always repeated. Compounds without any hit were thinned out: in the full panel of roughly 83,000, 20% have a hit.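 Cell lines were cultured in 96-well plates, exposed to a single compound concentration, and assessed for percent growth 48 hours later.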 Calls of active or inactive are those of the source. Rule for the calls: active = growth percent below 10; inactive = the rest.

The subject of this test is TK-10 renal. Kind of test: NCI-60 one-dose screen, 48 h (100 = growth as untreated, 0 = no growth, -100 = all killed). As to conditions: 10 µM unless noted.
For `O=C(O)c1cnccc1-c1cc(=O)[nH]n1-c1ccccc1`, the growth was 53.2% [100 µM] (inactive) and -7.14% [100 µM] (active).
Then `C=C1C(=O)OC2/C=C(/C)C3(O)OC(C)(CC(OC(=O)C(C)C)C12)CC3OC(C)=O` (stereo not given), with -95.3% [100 µM] (active); and `CC(=O)OC(C)c1cc2c(s1)C(=O)c1ccsc1C2=O` (stereo not given), with -61.4% [100 µM] (active) and -100% [100 µM] (active); and `C=C1C(=O)OC2C1CC(O)/C(C)=C\CCC1(C)OC21` (stereo not given), with 76.7% [100 µM] (inactive) and -65% [100 µM] (active).
Next, `CC(=O)OC(=C(C#N)C#N)c1nccnc1C(C)=O`: 102% [20 µM] (inactive) and -96% [20 µM] (active).
For `CC(C)=CCC/C(C)=C/CC/C(C)=C/CC/C(C)=C/C=C/C=C(\C)CC/C=C(\C)CC/C=C(\C)CCC=C(C)C`, the growth is 106% [100 µM] (inactive) and -87% [100 µM] (active).
Then `O=C1N(c2ccccc2)N=C2c3ccncc3C3=NN(c4ccccc4)C(=O)C123` (stereo not given), with 70.4% [100 µM] (inactive) and -59.4% [100 µM] (active); and `COc1cc2c(cc1O)Cc1c-2[n+](C)cc2cc(OC)c(OC)cc12`, with 89.2% [100 µM] (inactive) and 4.86% [100 µM] (active); and `COC(=O)C(=O)C(C(=O)C(=O)Nc1ccccc1C(=O)OC)c1nc2ccc(C(=O)c3ccccc3)cc2[nH]c1=O` (stereo not given), with 82.4% [100 µM] (inactive) and 16.6% [100 µM] (inactive).
Then `Cc1c2c(c(O)c3c(O)cccc13)C(=O)C1(O)C(O)=C(C(=O)NCNc3ccc(C(N)=O)cn3)C(=O)C(N(C)C)C1C2` (stereo not given), with -70% [100 µM] (active) and -74.7% [100 µM] (active).
Next, `Cc1ccc(NC(=S)C#N)c(C)c1`: 93.1% [100 µM] (inactive) and 43.3% [100 µM] (inactive); `O=C(CCc1ccccc1)On1c(-c2ccccc2)nc2ccccc2c1=S`: 9.44% [100 µM] (active) and -36.2% [100 µM] (active); `CC(C)=CCC/C(C)=C/CC/C(C)=C/CSc1ccc(Cl)cc1C(=O)O`: -67.3% [100 µM] (active) and 28.4% [100 µM] (inactive).
As to `CCC1CC(C)C(O)/C=C/C=C/CC(C)OC(=O)CC(O)C(OC)C1OC1OC(C)CC(O)(C(C)=O)C1O` (stereo not given), the growth was 62.1% [100 µM] (inactive) and 38.8% [100 µM] (inactive).
Next, `CC#CC#C/C=C1\C=CC2(OC=CC2OC(C)=O)O1` (stereo not given): -20.2% [100 µM] (active) and -81% [100 µM] (active); `NC1=NN(c2ccccc2)C2(c3ccncc3C(=O)O)C1C(N)=NN2c1ccccc1` (stereo not given): 106% [100 µM] (inactive) and 9.31% [100 µM] (active).
On to `O=c1c2ncn(C3CCCCO3)c2n(-c2ccccc2)c(=S)n1-c1ccccc1` (stereo not given), for which the growth is 20.1% [100 µM] (inactive) and 23.9% [100 µM] (inactive).
Then `CC12CCC3c4cc(Br)c(O)c(Br)c4CCC3C1CCC2O` (stereo not given), with 12.2% [100 µM] (inactive) and -95.7% [100 µM] (active); and `CN(C)CCNc1ccc(NCC[N+](C)(C)Cc2ccc([N+](=O)[O-])cc2)c2c1C(=O)c1c(O)ccc(O)c1C2=O`, with 91.1% [100 µM] (inactive) and -23.2% [100 µM] (active).
Then `COc1cc(Nc2ccc3c(c2)CCC3)nc(OC)n1`, with 53.3% [100 µM] (inactive) and -39.4% [100 µM] (active); and `CC(=O)Oc1ccc2ccc(=O)oc2c1OC(C)=O`, with 62.1% [100 µM] (inactive) and 17.8% [100 µM] (inactive); and `CC(C)(C)N/N=C(\C(=O)Nc1ccc([N+](=O)[O-])cc1[N+](=O)[O-])c1nc2ccc([N+](=O)[O-])cc2[nH]c1=O`, with 97.2% [100 µM] (inactive) and 67.6% [100 µM] (inactive).
In the case of `Cc1cc2c3c(nc4ccccc42)C(=O)c2cccnc2-c3n1`, the growth is -10.8% [100 µM] (active) and -100% [100 µM] (active).
Then `CCOC(=O)c1nc2cc(C(F)(F)F)ccc2nc1Nc1ccc(F)cc1`, with 42.7% [100 µM] (inactive) and 3.59% [100 µM] (active); and `CCCCCCCCCc1cc(=O)c2c(O)cc(O)cc2o1`, with -87.9% [100 µM] (active) and -100% [100 µM] (active).
Next, `CC12NC(=C(C#N)C#N)C(C#N)=C3NC(N)=C(C#N)C(=C31)Oc1ccccc12` (stereo not given): 22.5% [100 µM] (inactive) and -82.1% [100 µM] (active).
Next, `C/C(Cl)=N/OC(=O)Nc1ccc(S(N)(=O)=O)c(C)c1`: -100% [100 µM] (active); `CCCC(=O)Oc1c2ccsc2c(OC(=O)CCC)c2ccsc12`: -72.5% [100 µM] (active) and -100% [100 µM] (active); `O=c1c(-c2ccc3c(c2)OCO3)coc2c3c(ccc12)OCO3`: -27.5% [100 µM] (active) and -100% [100 µM] (active).
Take `O=C1c2c(O)ccc(O)c2C(=O)c2c(NCCNC(=O)C(O)C(O)C(O)C(O)CO)ccc(NCCNC(=O)C(O)C(O)C(O)C(O)CO)c21` (stereo not given): the growth was -82.4% [100 µM] (active) and -95.9% [100 µM] (active).
Next, `N#C/C(=C\c1ccccc1)C(=O)Nc1nnc(-c2ccccc2)o1`: 88.2% [100 µM] (inactive) and 4.58% [100 µM] (active); `Cc1ccc(/C=N/Nc2ccc3ccccc3n2)s1`: 50.5% [100 µM] (inactive) and 7.78% [100 µM] (active).
Next, `COc1ccc2c3c(c(=O)n(C)c2c1OC)C=CC(C)(C)O3`: 8.86% [100 µM] (active) and 15% [100 µM] (inactive); `ClC(Cl)(Cl)C1CCOC1n1nnc2ccccc21` (stereo not given): 73% [100 µM] (inactive) and 16.8% [100 µM] (inactive).
Next, `CCC/C(Cl)=N\OC(=O)Nc1ccc(F)cc1`: -100% [100 µM] (active); `CCOC(=O)CCC(NC(=O)c1ccc(OCc2nc3cc(C(F)(F)F)ccc3nc2-c2ccccc2)cc1)C(=O)OCC` (stereo not given): 84.3% [100 µM] (inactive) and 14.7% [100 µM] (inactive).
Take `C[C@]12CC[C@@H]3c4cc(Br)c(O)c(Br)c4CC[C@H]3[C@@H]1CC(Br)C2=O` (stereo not given in full): the growth was -93.2% [100 µM] (active) and -97.6% [100 µM] (active).
For `O=C1NC(=S)NC1C(Cc1ccccc1)c1ccco1` (stereo not given), the growth is 80.1% [100 µM] (inactive) and 73% [100 µM] (inactive).
Then `COc1cc2c(cc1-c1coc3cc(OCC=C(C)C)ccc3c1=O)OCO2`, with 5.74% [100 µM] (active) and 19.4% [100 µM] (inactive); and `C=C1CC(O)C2C(=C)C(=O)OC2C2C(C)C(=O)CC12` (stereo not given), with -95.6% [100 µM] (active) and -97% [100 µM] (active).

The values are drawn from PubChem BioAssay (NCI).
